# Results filed as inconclusive are left out. Calls of active or inactive are those of the source. Calls come from the whole dose curve; as a rule, active = well fitted inhibition curve with a large enough effect in the main read-out, with a control signal flat; inconclusive = small, poorly fitted or top-dose-only effect, or a change in a side signal; inactive = flat fitted curve, though single readings scatter.
# Biological target: Neuropeptide S receptor (Homo sapiens) (UniProt Q6W5P4)
# Assay: Confirmation Concentration-Response Assay for Antagonists of the Neuropeptide S Receptor: cAMP Signal Transduction;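 for activity change, negative = inhibition: 0% = DMSO with NPS and full inhibition = wells lacking NPS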
# Details: CHO-NPSR cells, cAMP TR-FRET, antagonist mode; series mostly up to 22.3 µM; activity change, negative = inhibition: at the top concentration
# Text: NIH Chemical Genomics Center [NCGC] NIH Molecular Libraries Probe Production centers Network [MLPCN] MLPCN Grant: X01-DA026210-01 Assay Submitter (PI): Heilig, Markus Alexander NCGC Assay Overview: Neuropeptide S receptor (NPSR), previously known as GPR154, is a recently de-orphanized G protein coupled receptor. Its endogenous ligand is the 20 amino acids peptide Neuropeptide S (NPS). […] NPS and its receptor are found in various tissues. Specifically they are highly expressed in brain areas that have been implicated in modulation of arousal, stress and anxiety. Central administration of NPS in mice produces an unusual profile of activity by inducing wakefulness and arousal, while at the same time suppressing anxiety. Therefore, NPSR may represent a novel drug target for the treatment of sleep and anxiety disorders. To identify NPSR antagonists, we developed a cell-based cAMP assay. NPS can stimulate the production of cAMP in Chinese hamster ovary cells stably expressing NPS receptor. This change in intracellular cAMP level can be detected by a homogeneous LANCE cAMP assay based on the TR-FRET (time resolved fluorescence resonance energy transfer) between a europium-labeled cAMP tracer complex and a cAMP-specific antibody labeled with Alexa Fluor 647. The europium-labeled cAMP tracer complex is formed by the tight interaction between Biotin-cAMP (b-cAMP) and streptavidin labeled with Europium-W8044 chelate (Eu-SA). Light pulse at 320 nm excites the europium of the cAMP tracer and the energy emitted is transferred to the Alexa molecule bound to the cAMP antibody, generating a TR-FRET signal at 665 nm. Residual energy from the europium will produce a light at 620 nm. The native unlabeled cAMP from cell lysates competes with the europium-cAMP tracer for antibody binding and reversely reduces the emission signal of Alexa by interrupting FRET between the two labeled molecules. Both emission signals from the FRET donor (620 nm) and the acceptor (665 nm) can be detected by a plate reader in the TRF mode. Expression of result in fluorescence ratio (665 nm/620 nm) helps to normalize differences due to cell density and reagent dispensing. This assay was successfully optimized to a 1536-well plate format. Select compounds from the primary screen (AID 1461) were chosen for confirmation based on potency, efficacy, SAR, and activity across other assays in PubChem and at NCGC. Other compounds are analogs of active compounds from the primary sceen.
# NCGC Assay Protocol Summary: A Chinese hamster ovary (CHO) cell line stably expressing the NPS receptor (CHO-NPSR) was obtained from Dr. Heilig lab at NIAAA and maintained in F-12 Kaighn's media (Invitrogen, Carlsbad, CA, 21127) supplemented with 10 % FBS, 100 units/ml penicillin, 100 ug/ml streptomycin and 250 ug/ml geneticin at 37C, 5% CO2 in a humidified atmosphere. Before the assay, aliquots of cells were frozen and stored at -135C. The assay was performed in 1536-well format. Data are reported for both the ratio of the two emission wavelengths, and also for the component 'donor' channel, Em2=620. […] IC50 values were determined from concentration-response data modeled with the standard Hill equation. NPS 1536-well assay protocol: (1) Fresh or frozen CHO-NPSR cells were suspended in F-12 Kaighn's media supplemented with 10 % FBS, 100 units/ml penicillin and 100 ug/ml streptomycin. Cells were plated at 4 ul/well (1200 cells) to white, tissue culture treated 1536-well plates, and then cultured at 37C, 5 % CO2 for 16 to 30 hours. (2) Add 23 nl/well of compound in DMSO solution. The final titration for each compound was between 0.6 nM and 46 uM. (3) Add 1 ul of stimulation reagent (1X HBSS buffer, 5 mM HEPES, 0.1% BSA, 500 uM RO-201724 (Sigma-Aldrich, B8279), 1.5% Alexa 647-labeled anti-cAMP antibody (from Perkin Elmer), 100 nM NPS) (4) Incubation at 37C, 5 % CO2 for 60 min. (5) Add 1 ul/well detection reagent. […]
# Potency is the fitted concentration of half-maximal effect.
# Sequence of Neuropeptide S receptor (Homo sapiens) (Q6W5P4 whole entry, looked up): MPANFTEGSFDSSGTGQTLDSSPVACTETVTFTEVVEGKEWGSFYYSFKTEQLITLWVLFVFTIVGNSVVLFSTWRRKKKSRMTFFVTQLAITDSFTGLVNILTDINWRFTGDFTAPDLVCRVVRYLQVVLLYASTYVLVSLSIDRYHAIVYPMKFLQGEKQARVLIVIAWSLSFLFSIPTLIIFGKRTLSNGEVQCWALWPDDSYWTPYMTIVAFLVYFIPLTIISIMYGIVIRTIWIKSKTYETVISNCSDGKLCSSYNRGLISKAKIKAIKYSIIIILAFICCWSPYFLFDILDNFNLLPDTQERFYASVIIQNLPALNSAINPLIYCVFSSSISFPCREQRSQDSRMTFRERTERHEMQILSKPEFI
SMILES,Potency,"activity change, negative = inhibition"
Cc1cccc(N2C(=O)NC(=O)/C(=C\c3cnn(-c4ccccc4)c3)C2=O)c1,10 µM (active),
C=C(C=O)CC1CC(O)[C@]2(C)OC3CC4OC5C[C@]6(C)O[C@]7(C)CCC8OC9C[C@]%10(C)OC%11C(C)=CC(=O)OC%11CC%10OC9C[C@@H](C)C8OC7CC6O[C@]5(C)CC5OC5C4OC3CC2O1 (stereo partly specified),,-10.3% (inactive)
CC(=O)Nc1cc([As](=O)(O)O)ccc1O,,-4.93% (inactive)
Cn1ncnc2c(=O)n(C)c(=O)nc1-2,,-1.28% (inactive)
C=CCN1C(=O)/C(=C/c2cccs2)C(=O)NC1=S,11.2 µM (active),
Cc1c(P(=S)(c2ccccc2)c2ccccc2)[n+]2ccccc2n1C,1.12 µM (active),
C[C@H]1CCCC(=O)CCCCCc2cc(O)cc(O)c2C(=O)O1,,-3.65% (inactive)
C=C1C(=O)O[C@@H]2C[C@@H](C)[C@@H]3C=CC(=O)[C@@]3(C)[C@@H](OC(=O)CC(=O)O[C@H]3[C@@H]4C(=C)C(=O)O[C@@H]4C[C@@H](C)[C@@H]4C=CC(=O)[C@]43C)[C@H]12,1 µM (active),
Cc1cc(C=C2C(=O)NC(=S)NC2=O)c(C)n1-c1ccc2c(c1)OCO2,12.6 µM (active),
CN(C)C(=S)SSC(=S)N(C)C,,-2.55% (inactive)
CCOC(=O)c1c(-n2c(C)cc(C=C3C(=O)NC(=S)NC3=O)c2C)sc2c1CCCC2,10 µM (active),
